From PubChem BioAssay
IL-1B inflam inh – inhibitors of inflammasome signaling (IL-1 beta secretion) | activity change, % at 57.5 µM | AID 743279 | THP-1 LPS/ATP IL-1B secretion, AlphaLISA, 16 h; stronger effect = lower value | 360,000 compounds, 4.7% hits; in the data active means activity change below about -50%; inconclusive means mostly about -30% to -49%
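Secreted IL-1B measured by AlphaLISA bead assay after 16 h compound exposure of THP-1 cells; compounds (final up to 57.5 uM) added 1 h before LPS (250 ng/mL) and ATP (1.25 mM) stimulation; lower signal means less secretion.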
DT40 TDP1 CPT – DT40-hTDP1 cell growth loss with CPT; Potency, µM (top dose mostly 46.2 µM), without a hit: at the highest dose activity change, negative = growth inhibition, usual class: inhibitors; chicken DT40 Tdp1-/-;hTDP1 cells + 20 nM CPT, ATP luminescence, 48 h; 420,000 compounds, 12% hits; further: potency means the concentration at half of the fitted maximal effect; nearly all actives have a fitted effect of over 55% in size
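Chicken DT40 Tdp1-/- cells complemented with human TDP1, 400 cells/well, exposed to compounds plus 20 nM camptothecin for at least 48 h at 37 C; viability read as ATP content by CellTiter-Glo luminescence.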
HT1080 IDH1KD tx – toxicity to HT-1080 IDH1 knockdown cells (counter line). HT-1080 IDH1 knockdown viability, ATP luminescence, 48 h. Potency, µM (doses to about 46.1 µM), for the others: top-dose activity, negative = toxicity, most hits filed as cytotoxic. 360,000 compounds, 2% hits. AID 686971;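 further: potency means the concentration at half of the fitted maximal effect; 0% = DMSO wells and -100% = cell-free medium wells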
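Knockdown cells (IDH1KD HT-1080) received compounds 2 h after plating at 750 cells/well and were kept 48 h at 37 °C in 5% FBS RPMI. A CellTiter-Glo luminescence read gave % activity for curve fitting.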
TDP1 cell noCPT – qHTS for Inhibitors of human tyrosyl-DNA phosphodiesterase 1 (TDP1): qHTS in cells in absence of CPT. DT40 Tdp1-/- hTDP1 cells, no CPT, ATP luminescence, 48 h. Potency, µM (top dose mostly 46.2 µM), for inactives: top-dose activity change, negative = growth inhibition, usual class: inhibitors. 420,000 compounds, 15% hits. AID 686978, 2013; further: potency means the concentration at half of the fitted maximal effect; nearly all actives have a fitted effect of over 55% in size
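Seeded 400 DT40-hTDP1 cells/well (vehicle DMSO, no 20 nM CPT); pinned compounds; ≥48 hr at 37 °C; CellTiter-Glo luminescence as viability measure.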
HT1080-NT tox – kills 2HG-producing HT-1080-NT fibrosarcoma cells; HT-1080-NT fibrosarcoma viability, CellTiter-Glo ATP luminescence, 48 h; Potency, µM (doses to about 46.1 µM), for inactives: at the top dose activity, negative = less viability, most hits filed as cytotoxic; 360,000 compounds, 1.6% hits; AID 686970;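 further: NT is the 2HG producing partner of a matched IDH1 knockdown line; potency means the concentration at half of the fitted maximal effect; 0% = DMSO-treated cells and -100% = media-only wells without cells; nearly all actives have a fitted effect of over 55% in size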
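HT-1080-NT fibrosarcoma cells (2HG-overproducing), 750 cells/well in RPMI with 5% FBS, dosed after 2 h and incubated 48 h at 37C. CellTiter-Glo luminescence normalized to DMSO and no-cell wells; concentration-response curves fitted and classed.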
* marks the source's active call; other numbers are inactive results; ? = inconclusive; nt = not tested or not shown; [ ] = dose if it differs, or a comment. Compounds with a hit are over-represented: about 19% of the library has one in this group of screens. Unless noted, the call rests on the fitted dose curve; in most records, active means well fitted curve in the direction sought with a large enough effect; inconclusive means small, poorly fitted or top-dose-only effect, or another doubt; inactive means no such curve, though single readings can be large; an effect the other way counts as inactive or inconclusive. Unless noted, on the % scale 0 is the no-effect control and ±100 the full control effect.

SMILES	IL-1B inflam inh	DT40 TDP1 CPT	HT1080 IDH1KD tx	TDP1 cell noCPT	HT1080-NT tox
COc1ccc(S(=O)(=O)N2CCOCC2)cc1NC(=O)c1c(-c2ccccc2)noc1C	-19	3%	-1%	-22%	-2%
O=C(Cc1ccc(NC2=NC3CS(=O)(=O)CC3S2)cc1)NCc1ccc(Cl)cc1 (stereo unspecified)	8	8%	-2%	19%	7%
Cc1ccccc1-c1nnn(Cc2cccc(S(=O)(=O)N3CCOCC3)c2)n1	4	?	-8%	?	-5%
CCOC(=O)Cc1c(C)nc2c(C#N)c[nH]n2c1=O	6	0%	2%	1%	13%
COCCNC(=O)C1(C)CCN(C(=O)c2nc(C)oc2C)C1 (stereo unspecified)	66	2%	1%	19%	12%
COc1ccc(C(C(=O)NC(C)(C)C)n2c(=O)c(-c3cc4ccccc4[nH]3)nc3ccccc32)cc1 (stereo unspecified)	-7	?	?	?	-25%
Cc1cccc(Cn2cnc3c(nnn3Cc3ccc(Cl)cc3)c2=O)c1	0	?	-15%	16µM*	?
Nn1cnc2scc(-c3ccco3)c2c1=O	-6	?	-10%	?	0%
CCc1nc(NCc2ccc3c(c2)OCO3)c2oc3ccccc3c2n1	12	13µM*	-12%	18µM*	-7%
C1CCC(C(CC2CCCCN2)C2CCCCC2)CC1 (stereo unspecified)	-86*	10µM*	16µM*	12µM*	12µM*
CCCc1ccc(-c2cc(C(=O)NC3=NCCS3)c3ccccc3n2)cc1	-53*	?	?	?	-30%
Cc1ccc(C(=O)c2no[n+]([O-])c2C(=O)c2ccc(C)cc2)cc1	-91*	2.9µM*	?	5.8µM*	?
Cn1c(CNC(=O)CSc2n[nH]c(-c3ccccc3Cl)n2)nc2ccccc21	nt	-16%	nt	-20%	nt
CCc1ccc(-c2cc(C(=O)NCc3ccccn3)c3ccccc3n2)cc1	?	?	4%	?	-1%
CCn1c(=O)c2cc(C(=O)N(C)c3ccc(OC)cc3OC)sc2c2ccccc21	-7	?	?	13µM*	-6%
Cc1ccc(C2CC(=O)Oc3cc(C)c(Br)c(C)c32)cc1 (stereo unspecified)	19	0%	-9%	-13%	-12%
CCOc1cc(CNCc2ccccc2)ccc1OCc1ccc(Cl)cc1	-94*	23µM*	?	5.8µM*	15µM*
CC(C)C[C@@H](CSc1ccc(Br)cc1)N1CCN(CC(C)C)CCC1=O	?	23µM*	-3%	16µM*	0%
O=C(Nc1ccc(N2CCCC2)c(Cl)c1)c1ccc([N+](=O)[O-])cc1	-30	-11%	-2%	0%	-5%
CC(C)c1ccc(NC(=O)C(=O)c2cn(CC(=O)N3CCCCC3)c3ccccc23)cc1	0	?	1%	?	-11%
c1csc(-c2ccc3nncn3c2)c1	47	?	8%	-5%	?
Cc1ccc2oc(C(=O)N3CCC(O)(c4cccc(C(F)(F)F)c4)CC3)c(C)c2c1	-52*	2%	?	?	-13%
COC(=O)c1cc(S(=O)(=O)NCc2cccs2)c[nH]1	-8	10%	0%	-29%	-11%
COCCNC(=O)C(OC(=O)C1=Cc2ccccc2OC1)C(C)C (stereo unspecified)	46	-9%	-3%	-26%	0%
CN(Cc1ccc(Cl)cc1)C(C(=O)NC1CCCCC1)c1cc2ccccc2o1 (stereo unspecified)	-1	-107%	?	?	?
SMILES	IL-1B inflam inh	DT40 TDP1 CPT	HT1080 IDH1KD tx	TDP1 cell noCPT	HT1080-NT tox
O=C1CC[C@@H](C(=O)NCC2Cc3cc(Cl)cc(-c4ccc5[nH]ccc5c4)c3O2)N1 (stereo partly specified)	nt	-4%[9.04 µM]	nt	-25%	nt
Cc1nn(-c2ccc(F)cc2)c2nc(N)c(C#N)c(-c3cccs3)c12	10	23µM*	-11%	13µM*	-21%
Cc1cc(C(=O)N(CCC#N)Cc2cccs2)no1	4	3%	30%	0%	15%
COc1ccc(Nc2nc(-c3cccs3)nc3ccccc23)c(OC)c1	-16	16µM*	-26%	13µM*	-24%
COc1cc(OC)cc(C(=O)N/N=C\c2ccoc2)c1	6	-9%	5.8µM*	9%	3.7µM*
COc1ccc(CCNC(=O)CSc2nnc3ccc(-c4cccnc4)nn23)cc1	?	-7%	14%	12%	-2%
CCC(C)N1C(=O)/C(=C/c2c(NCCCOC(C)C)nc3c(C)cccn3c2=O)SC1=S (stereo unspecified)	-16	?	13%	9.2µM*	14%
CCC(C)(C)NC(=O)C(Sc1ccccc1)c1ccccc1 (stereo unspecified)	-18	-17%	8%	?	0%
CCN1CCN(C(c2ccccn2)c2c(NC(=O)c3ccccc3)sc(C)c2C)CC1 (stereo unspecified)	?	8.2µM*	-23%	8.2µM*	-30%
O=c1c2ccccc2nc(-c2ccc(Cl)c(Cl)c2)n1O	27	6.5µM*	-1%	5.2µM*	-10%
COc1ccc(-n2c(C)cc(/C=N/Nc3nnc(C)n3N)c2C)cc1	-81*	23µM*	?	16µM*	-14%
O=C(Nc1cccc(S(=O)(=O)N2CCCCC2)c1)c1ccc(Cl)nc1	22	21µM*	-2%	15µM*	-10%
Cc1ccc(Nc2sc(C(=O)c3ccccc3)c(N)c2S(=O)(=O)c2ccccc2)cc1Cl	nt	-27%	nt	?	nt
C/C(=N\Nc1nc(N2CCCCC2)nc(N2CCOCC2)n1)c1ccccc1O	-86*	?	18µM*	21µM*	?
O=C(NCc1ccccc1)C(=O)Nc1c2c(nn1-c1ccc(F)cc1)CSC2	nt	?	nt	16µM*	nt
O=C1C(=NO)C(c2ccccc2)Oc2ccccc21 (stereo unspecified)	-90*	7%	?	-25%	-20%
CCOC(=O)c1c(NC(=O)CSc2nc3cccnc3n2C)sc(C(C)=O)c1C	-2	18µM*	-25%	13µM*	-23%
Cc1ccnc(NC(=O)C2CC(=O)N(Cc3ccccc3)C2)c1 (stereo unspecified)	2	0%	15%	-6%	11%
